Reference: PubChem BioAssay (Tox21)
Several values for one entry are separate records, joined by “and”; a condition that tells them apart may be missing. Equal values may be shown once. Records with an inconclusive call do not appear. Entries that show only a call come without a potency. Activity calls are given as the source filed them. The call rests on the fitted dose curve; in most records, active means well fitted cell-killing curve with a large enough effect in the repeat runs; inconclusive means weak or mixed curves, or effect the other way; inactive means flat fitted curve, though single readings scatter.

What was measured:
[1] = cAMP Responsive Elements (CRE) small molecule antagonists, cell-based qHTS assay: qHTS cell viability counter screen (AID 2060913); settings: CRE-bla HEK293T viability, CellTiter-Glo luminescence, 5 h; series mostly up to 92.4 µM; further: nearly all actives have a fitted effect of over 40% in size
In short: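 Steps: cells plated and held 18 hrs at 37 C/5% CO2; compounds and NKH477 (0.25 uM final) added; 3 hrs incubation; reporter substrate read; CellTiter-Glo added to measure cytotoxicity by luminescence.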

[2] = cAMP Responsive Elements (CRE) small molecule agonists, cell-based qHTS assay: qHTS cell viability counter screen (AID 2060914); settings: CRE-bla HEK293T viability, CellTiter-Glo luminescence, 5 h; series mostly up to 92.4 µM; further: nearly all actives have a fitted effect of over 50% in size
In short: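 In the same wells as the reporter read, viability of CRE-bla HEK 293T cells was quantified by CellTiter-Glo luminescence after a 3 h compound exposure.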
Potency means the concentration at half of the fitted maximal effect.

| SMILES | Potency [1] | Potency [2] |
| --- | --- | --- |
| O=CCCCC=O | inactive | inactive |
| Brc1cc(Br)cc(Br)c1 | inactive | inactive |
| CO/N=C(\C(=O)N[C@@H]1C(=O)N2C(C(=O)O)=C(CSc3nc(=O)c(O)nn3C)CS[C@H]12)c1csc(N)n1 | inactive | inactive |
| Cc1c(C(=O)NN2CCCCC2)nn(-c2ccc(Cl)cc2Cl)c1-c1ccc(Cl)cc1 | inactive | inactive |
| OC(C#CCN1CCCC1)(c1ccccc1)c1ccccc1 | inactive | inactive |
| CC(C)Nc1ccccc1 | inactive | inactive |
| O=C(O)c1ccc2c(c1)C(=O)OC2=O | inactive | inactive |
| Cc1[nH]nc2c1N=C(c1ccccc1Cl)c1cc([N+](=O)[O-])ccc1N2 | inactive | inactive |
| CC[C@H](NC(=O)c1cc(F)ccc1NS(=O)(=O)c1cccc2cccnc12)c1ccccc1 | inactive | inactive |
| O=C(Cl)c1ccc(C(=O)Cl)cc1 | inactive | inactive |
| CC(=O)Oc1ccc(C2(c3ccc(OC(C)=O)cc3)C(=O)Nc3ccccc32)cc1 | inactive | inactive |
| O=C(O)C1CCC1 | inactive | inactive |
| C[n+]1ccn(Cc2ccccc2)c1 | inactive | inactive |
| NC(CO)C(=O)NNCc1ccc(O)c(O)c1O (centres undefined) | inactive | inactive |
| CC(C)(CO)COC(=O)C(C)(C)CO | inactive | inactive |
| CN1C(C)(C)CC(O)CC1(C)C | inactive | inactive |
| CCCCCCCCS(=O)(=O)Cl | inactive | inactive |
| O=c1cc(-c2ccc(O)cc2)oc2cc(O)cc(O)c12 | inactive | inactive |
| COC(=O)c1cc(Cl)cc(Cl)c1 | inactive | inactive |
| NC(=O)Nc1ccc(Cl)cc1 | inactive | inactive |
| CSSc1ccoc1C | inactive | inactive |
| CCO[C@H](Cc1ccc(OCCc2ccc(OS(C)(=O)=O)cc2)cc1)C(=O)O | inactive | inactive |
| Cc1ccc(S(=O)(=O)NC2CCCCC2)cc1 | inactive | inactive |
| C[C@]12CC[C@@H]3c4ccc(O)cc4CC[C@H]3[C@@H]1C[C@@H](O)[C@@H]2O | inactive | inactive |

| SMILES | Potency [1] | Potency [2] |
| --- | --- | --- |
| Cn1c(=O)c2c(ncn2C)n(C)c1=O | inactive | inactive |
| O=C(O)c1ccc(Cl)c(Cl)c1 | inactive | inactive |
| O=C(O)c1ccccc1-n1cc(C(=O)O)c(=O)c2cc(Nc3c(F)cc(F)cc3Cl)c(Cl)cc21 | inactive | inactive |
| O=P(c1ccccc1)(c1ccccc1)c1ccccc1 | inactive | inactive |
| C(=C/c1ccccc1)/c1ccccc1 | inactive | inactive |
| CCCCC(CC)CN1CN(CC(CC)CCCC)CC(C)(N)C1 (centres undefined) | inactive | inactive |
| Cc1cc(O)c(C(C)C)cc1Cl | inactive | inactive |
| CCOC(=O)NCCOc1ccc(Oc2ccccc2)cc1 | inactive | inactive |
| CN(Cc1ccc(C(C)(C)C)cc1)Cc1cccc2ccccc12 | inactive | inactive |
| CCCCCCCCc1ccc(Nc2ccc(CCCCCCCC)cc2)cc1 | inactive | inactive |
| CCC1(C)CC(=O)NC1=O (centres undefined) | inactive | inactive |
| C#CC(O)CCCCC (centres undefined) | inactive | inactive |
| CC[C@]1(O)C[C@@H]2CN(CCc3c([nH]c4ccccc34)[C@@](C(=O)OC)(c3cc4c(cc3OC)N(C)[C@H]3[C@@](O)(C(=O)OC)[C@H](OC(C)=O)[C@]5(CC)C=CCN6CC[C@]43[C@@H]65)C2)C1 | inactive | inactive |
| C[N+](C)(C)CC(O)CCl (centres undefined) | inactive | inactive |
| CCCCCCCC(OC)OC | inactive | inactive |
| CC(Oc1cc(Cl)ccc1Cl)C(=O)O (centres undefined) | inactive | inactive |
| CC[N+](CC)(CC)CCOc1cccc(OCC[N+](CC)(CC)CC)c1OCC[N+](CC)(CC)CC | inactive | inactive |
| CC[N+](C)(CC)CCOC(=O)C1c2ccccc2Oc2ccccc21 | inactive | inactive |
| O=C1[C@H](CC[C@H](O)c2ccc(F)cc2)[C@@H](c2ccc(O)cc2)N1c1ccc(F)cc1 | inactive | inactive |
| CCC(C)(CCC(C)C)C(=O)[O-].CCC(C)(CCC(C)C)C(=O)[O-].[Zn+2] (centres undefined) | inactive | inactive |
| CC(=O)O[C@H]1CC[C@@]2(C)C(=CC[C@@H]3[C@@H]2CC[C@]2(C)C(C(C)=O)=CC[C@@H]32)C1 | inactive | inactive |
| C=CC(=O)NC(C)(C)CS(=O)(=O)O | inactive | inactive |
| CCN=c1cc2oc3cc(NCC)c(C)cc3c(-c3ccccc3C(=O)OCC)c-2cc1C | 68.3 µM (active) and 50.8 µM (active) | 68.3 µM (active) and 61.1 µM (active) |
